Screens from PubChem BioAssay.
SENP6 block: SENP6 protease inhibition; inhibition, % at 10 µM; Recombinant SENP6 catalytic domain, aminoluciferin luminescence; hit rate 1.8% among 330,000; AID 2599; Q9GZR1;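 active = inhibition above about 50% at the single tested dose, limit read from the data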;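 also: plate controls were DMSO wells with enzyme for no effect and DMSO wells lacking enzyme for full effect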
PPC-1+TRAIL kill: PPC-1 cancer cell killing with TRAIL present; PPC-1 cells + TRAIL, ATPLite viability luminescence; cell killing (% activity), % at 4 µM or 5 µM; hit rate 0.41% among 220,000; AID 1443;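 active = cell killing above 50% in the first pass at 4 µM, then a duplicate retest at 5 µM averaging 50% or more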;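 also: plate controls were cells with TRAIL plus DMSO for no effect and medium-only wells lacking cells for full effect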
TRAIL sens C8: sensitizes caspase-8 expressing cells to TRAIL. hit rate 1% among 360,000. inhibition (viability loss, TRAIL sensitization), % at 10 µM. NB7+C8 cells + TRAIL, ATPlite viability luminescence;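 active = compounds causing at least 50% loss of cell viability in the single-dose screen, relative to plate controls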
SENP8 block-1: SENP8 protease inhibition | purified SENP8, Z-RLRGG-aminoluciferin cleavage, luminescence | hit rate 1.2% among 330,000 | inhibition, % at 10 µM; in the data active = inhibition above about 50%
Target sequence (Q96LD8 whole entry, looked up): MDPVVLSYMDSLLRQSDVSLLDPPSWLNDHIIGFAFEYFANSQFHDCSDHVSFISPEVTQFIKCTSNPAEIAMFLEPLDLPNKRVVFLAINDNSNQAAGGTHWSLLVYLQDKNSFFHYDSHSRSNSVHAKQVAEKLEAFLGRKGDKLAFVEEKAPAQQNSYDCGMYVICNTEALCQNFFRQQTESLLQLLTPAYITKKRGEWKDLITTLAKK
SENP8 block-2: blocks human SENP8 cleavage of Nedd8 substrate. Q96LD8. recombinant SENP8, Nedd8 substrate fluorescence. inhibition, % at 20 µM. hit rate 0.64% among 360,000. AID 602440; in the data active = inhibition mostly above about 40%, no sharp cut-off; inactive = mostly below about 27%
SENP7 inh: inhibitors of human SENP7 protease | recombinant SENP7, Z-RLRGG-aminoluciferin luminescence, 40 min | inhibition, % at 5 µM | hit rate 1.5% among 330,000;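 active = inhibition above about 50% at the single test dose, limit read from the data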;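 also: plate controls were DMSO with enzyme for no effect and no enzyme buffer wells for full effect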
SENP8 conf: confirmation of human SENP8 protease inhibitors; AID 488912; inhibition, % at 12.5 µM; Recombinant SENP8, Z-RLRGG-aminoluciferin luminescence, 60 min; shares compounds with SENP7 inh; hit rate 40% among 6,200;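 active = mean inhibition across replicates above about 50%, limit read from the data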
SENP6 conf: human SENP6 inhibition, confirmed. recombinant SENP6, Z-RLRGG-aminoluciferin luminescence. shares compounds with SENP7 inh. hit rate 58% among 6,200. inhibition, % at 12.5 µM
SENP7 conf: human SENP7 inhibition, confirmed; inhibition, % at 12.5 µM; recombinant SENP7, Z-RLRGG-aminoluciferin luminescence, 40 min; shares compounds with SENP7 inh; hit rate 69% among 6,200
Casp3 select: inhibits human caspase-3 in SENP selectivity test; shares compounds with SENP7 inh; purified caspase-3, Z-DEVD-aminoluciferin luminescence, 60 min; inhibition, % at 12.5 µM; hit rate 60% among 6,200; AID 488918;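 active = mean inhibition above about 50%, limit read from the data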;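 also: plate controls were enzyme with DMSO for no effect and wells without caspase-3 for full effect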
Target sequence (P42574 28-227 limits assumed): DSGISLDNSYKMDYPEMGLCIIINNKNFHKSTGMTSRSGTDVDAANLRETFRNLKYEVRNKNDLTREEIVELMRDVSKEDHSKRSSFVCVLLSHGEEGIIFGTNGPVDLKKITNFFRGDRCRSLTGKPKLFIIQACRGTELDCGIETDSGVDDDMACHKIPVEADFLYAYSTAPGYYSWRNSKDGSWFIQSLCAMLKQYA
SENP luc ctr: counter-screen for SENP inhibitors: luminescence interference | hit rate 39% among 6,200 | Pre-incubated SENP8/Z-RLRGG-aminoluciferin, luciferase luminescence interference | AID 488919 | shares compounds with SENP7 inh | inhibition, % at 12.5 µM;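 active = mean inhibition above about 50% when retested at one dose, limit read from the data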;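 also: plate controls were DMSO wells with completed reaction for no effect and substrate without enzyme for full effect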
* = called active by the depositor; i = inactive; nt = no result given. Hits are enriched below; roughly 3% of the tested compounds scored in any of these assays.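 The calls were made as follows, unless noted: active = mean inhibition above about 50% in the one-dose retest (limit read from the data); inactive = the rest.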

SMILES | SENP6 block | PPC-1+TRAIL kill | TRAIL sens C8 | SENP8 block-1 | SENP8 block-2 | SENP7 inh | SENP8 conf | SENP6 conf | SENP7 conf | Casp3 select | SENP luc ctr
CC(C)Cc1csc(NC(=O)c2ccc(Br)cc2)c1C(=O)O | 93.8* | -1.2 | -10.3 | 87.6* | 7.3 | -5.3 | 92.2* | 94.0* | 92.5* | 80.3* | 58.4*
Cc1nn(-c2ccccc2)c(Cl)c1/C=N/Nc1nc2ccccc2n1C | 43.0 | 27.6 | 30.4 | 54.5* | 4.7 | 64.7* | -7.7 | 49.2 | 92.9* | 67.8* | 35.8
COc1cccc(C(=O)/C=C/Nc2ccc(S(=O)(=O)Nc3cccc(C(C)=O)c3)cc2)c1 | 2.3 | 4.1 | 36.4 | 11.8 | i | -4.5 | nt | nt | nt | nt | nt
Cc1nc2ccc3nc(NC(=O)c4ccc5c(c4)OCCO5)sc3c2s1 | -40.0 | -5.0 | -2.0 | 11.0 | -269.3 | 5.1 | nt | nt | nt | nt | nt
COc1ccc(Cl)cc1NC(=O)Nc1ccc(C(=O)N2CCOCC2)cc1 | 44.8 | nt | 24.1 | 10.9 | 0.9 | 49.3 | nt | nt | nt | nt | nt
CCCN1CCN(C(=O)c2ccc(CS(=O)c3ccc(Br)cc3)o2)CC1 (stereo not drawn) | nt | nt | -23.0 | nt | 15.2 | nt | nt | nt | nt | nt | nt
CCOC(=O)C1(C)CCCN1C(=O)c1ccc(C(F)(F)F)nc1C (stereo not drawn) | nt | nt | -4.9 | nt | 17.4 | nt | nt | nt | nt | nt | nt
COc1ccc(C(=O)Nc2cc(OC)c(NC(=O)c3ccco3)cc2OC)cc1 | -3.6 | -5.0 | -23.3 | 0.0 | -46.2 | -8.4 | nt | nt | nt | nt | nt
C(=N\Nc1nc(-c2ccccc2)cs1)/c1ccncc1 | 39.7 | 31.4 | 9.6 | 23.4 | -23.7 | 14.3 | nt | nt | nt | nt | nt
Cc1nn2cc(-c3ncc(C(F)(F)F)cc3Cl)cnc2c1Br | 83.0* | 36.8 | 12.2 | 75.9* | -13.2 | 90.2* | 60.9* | 59.8* | 27.9 | 40.5 | 20.4
O=[N+]([O-])c1cccc(C=Nc2cccc3ccccc23)c1O | 87.7* | nt | -4.1 | 85.5* | -279.5 | 42.9 | 10.7 | 39.1 | 4.5 | 1.3 | -0.7
Cc1cccc(NC(=O)c2ccc3ccccc3n2)c1C | 87.6* | 2.3 | 19.1 | 64.7* | 20.3 | 77.3* | 13.1 | 84.0* | 97.0* | 72.3* | 57.8*
Cn1c(O)c(N=Nc2nc(-c3ccccc3)cs2)c2ccccc21 | 16.2 | 16.2 | 9.9 | 3.9 | 29.5 | 58.8* | 1.4 | 3.9 | -5.8 | 3.5 | -5.4
O=C(c1ccco1)N1CCN(Cc2cc(=O)c(OCc3ccc(F)cc3)co2)CC1 | -2.3 | nt | -0.5 | 9.7 | 6.7 | -16.8 | nt | nt | nt | nt | nt
COc1ccc(-c2cc(=O)c3ccccc3s2)cc1 | 92.8* | 40.8 | 53.7* | 84.3* | -8.5 | -8.8 | 59.8* | 90.6* | 99.1* | 82.2* | 59.0*
O=c1oc(-c2ccccc2)nc2sc3c(c12)CCCC3 | 94.3* | 10.8 | 18.8 | 91.7* | -35.4 | 95.7* | 61.7* | 48.1 | 39.6 | 80.9* | 32.9
O=C(Cc1nc2ccccc2s1)c1ccc(O)cc1O | 15.4 | 3.7 | nt | 11.4 | nt | -4.9 | nt | nt | nt | nt | nt
CC(C)NC(=O)Nc1nnc([C@@H]2C[C@H](O)[C@@H](CO)O2)s1 | nt | nt | -8.0 | nt | 13.2 | nt | nt | nt | nt | nt | nt
Cc1nc(-c2noc(-c3ccccc3Cl)n2)c(C(F)(F)F)o1 | 78.2* | -1.5 | 9.3 | 70.2* | 19.8 | 64.8* | 24.4 | 56.6* | 78.4* | 69.8* | 39.8
Cc1ccccc1C(=O)Nc1ccc(Br)cn1 | 59.2* | 18.0 | 13.2 | 39.4 | 5.7 | 51.3* | 7.1 | 40.0 | 79.1* | 63.3* | 16.5
CCC(C)n1c(NC(=O)c2ccccc2)c(C#N)c2nc3ccccc3nc21 (stereo not drawn) | 90.0* | 10.2 | 25.9 | 65.9* | i | 44.2 | 28.6 | 69.0* | 45.6 | 2.7 | 0.3
NC(COCc1ccccc1)c1csc(Nc2nncc3ccccc23)n1 (stereo not drawn) | nt | nt | -7.2 | nt | -143.5 | nt | nt | nt | nt | nt | nt
